Measurements reported in publication PMC12136788.
The full ranking holds about 24,000 sequences; the median of “enrichment r” is about 0.99, and the highest 2% start at about 3.7. Only a sample is shown.

B1: chr2:198351390:198351391:-_ENSG00000144381_ENST00000345042|hu_hu|hu_hu_hu_mus_False|78_78 (ssRNA)
RNA: GGGAGUUCUACAGUCCGACGAUCUCAUUCCCACCCUCCACAGAAAGGCUGCUUCUGUUCUCAUCUGUGGUGACACAGCGCUACAGUCCUGAUGCUCACAGAACAGUAGAGAUGCCUCAGUGAUUUAAGUUGAAAGCAGGACACCAACAGAGGAUUGAGCAUCA
B2: chr4:34758383:34758384:-_ENSMUSG00000039967_ENSMUST00000047950|mus_mus|FALSE|FALSE (ssRNA)
RNA: GGGAGUUCUACAGUCCGACGAUCUUCAUCAUCUGAACCAUCGUUGUCAUUAAACACUAUGAAAUCUGUUGAAUAAAGACUAUUCUUUUUUAUGGGUCGCUGUUCCUGUUUAGCCACAGUAUUAAUAUUAGUCUUUUGAUUUUCCAACAGAGGAUUGAGCAUCA
B3: chr17:13115065:13115066:+_ENSMUSG00000068039_ENSMUST00000151287|mus_mus|FALSE|FALSE (ssRNA)
RNA: GGGAGUUCUACAGUCCGACGAUCGAUACUUGCUCCAGAAGCUUUUGCAACAUGCUUCAGGUCUCGUUUUAAAACUCUCCUAACAGCCAUGGCACCAGCUUCCACAAAAUACUUGAGAUACAUAUCAUCAAUGCCACCAGUGGUCAACAGAGGAUUGAGCAUCA
B4: chr15:31385891:31385892:-_ENSMUSG00000039100_ENSMUST00000090227|mus_mus|motif|central (ssRNA)
RNA: GGGAGUUCUACAGUCCGACGAUCAUUCACUCCUAAACAGACACCCCUAGGCCUUAGUCACUCAUUUCCAUCUAAGGUUCGGUAGGAUUGUCAUGAUUACAAAAUGAGGCACUCAGACAGAUAGACAGGAAUGGAGACAUACAUCAACAGAGGAUUGAGCAUCA
B5: chr4:17845017:17845018:+_ENSG00000109805_ENST00000514176|hu_mus|hu_hu_hu_mus_False|1_58 (ssRNA)
RNA: GGGAGUUCUACAGUCCGACGAUCGCUCUCUUAACUUGUAUCUUCAUUAAGGAACUCUGCAAGGUUAAGUUUACUUUUUCUAGUGCUAGCUGUUUUGGCUCGUCUGGGUAAUCUCAUCUUCAUUUCUGAUGGUGGUUUGGAACUCAACAGAGGAUUGAGCAUCA
B6: chr6:146524949:146524950:-_ENSMUSG00000040250_ENSMUST00000032427|mus_hu|FALSE|FALSE (ssRNA)
RNA: GGGAGUUCUACAGUCCGACGAUCCUGCCUGCAAGAUUCUGCCAUAUAAGGGCAGUGAUCCACAACAAACACUGUUUUAUGAGAUUCAGAAAAAAUCUUCAUUUUGUUUUAACUUUCGUGCCUGGUCCUGCAGUGAAAACGAACCAACAGAGGAUUGAGCAUCA
B7: chr17:73774127:73774128:-_ENSG00000132475_ENST00000254810|hu_mus|motif|central (ssRNA)
RNA: GGGAGUUCUACAGUCCGACGAUCUGACAAGACUCCCCACCACUUGUGAAUGUAAAACAUUUAAUUUAAAAAUGUUGAACACGGCAAUAUAUAAAAUAGCUAUUAUAAAUGCACAUAGUGUAUUCUAUAGCUGCCAGGUUUACUCAACAGAGGAUUGAGCAUCA
B8: chr9:95013113:95013114:-_ENSG00000196305_ENST00000443024|hu_hu|hu_hu_hu_mus_False|68_108 (ssRNA)
RNA: GGGAGUUCUACAGUCCGACGAUCCUCAGUGAGAAAAGGCGUGUAAGGGGCCAUCAGUCUGCACAGAGAAAGCAGAACACUGAACAGUGUCUCCAGAGCCAUGACACAGUCUUCCACCCCACUCUCACCCUUUAACCUCCUCCUCAACAGAGGAUUGAGCAUCA
B9: chr8:41367971:41367972:+_ENSG00000147533_ENST00000520817|hu_hu|motif|central (ssRNA)
RNA: GGGAGUUCUACAGUCCGACGAUCAAUAUACAGUAUUAUUCCUAUCAAAUUUUUUUCUCAUAAGUUAUAUUUAUAACAAAACGGUAAUUAAAAUAUUUUUUAUACCUGCUUAUUCCAUAUCCAGGGACACAGCGGGAACAUUUACAACAGAGGAUUGAGCAUCA
B10: chr4:4237396:4237397:-_ENSG00000132406_ENST00000382753|hu_hu|motif|central (ssRNA)
RNA: GGGAGUUCUACAGUCCGACGAUCUAAAACUUCACAUUAGGAAAUGCUAAAAACCCAGUAAUGUACAUAAUGAUAAAAUCGGAAGUGAUGAGAAAACAUAAAAUAUUUUCAUUUGGUCCUGUCACCUAACAAAACUAUCAUAAACAACAGAGGAUUGAGCAUCA
B11: chr18:77696836:77696837:-_ENSMUSG00000025427_ENSMUST00000026494|mus_hu|FALSE|FALSE (ssRNA)
RNA: GGGAGUUCUACAGUCCGACGAUCCCUCAGAGGAUACCGGCUGGGUGGGCUGAGGUUGUGGGAGGAGCGAGGGAGGAGGAAAGGCAGGUUCAUGAUGGAGAGGCAGGGUUGUGGUGGGGGCGGGGGGGUGCCAAGUGUAGCAAGCAACAGAGGAUUGAGCAUCA
B12: chr8:35901500:35901501:-_ENSMUSG00000031529_ENSMUST00000033929|mus_mus|FALSE|FALSE (ssRNA)
RNA: GGGAGUUCUACAGUCCGACGAUCUAUAUAACAUGAUCUGUCUUUGUGUGUGGGACAGCCUGUUCCUCCUCCAAUUCCAUAAACAUACUGAUUGCUUUUUGAGGAGUUUUCAGCAAAGUAAAUUCCAGCUCCAAACAUCCCUCCCAACAGAGGAUUGAGCAUCA
B13: chr2:9728443:9728444:-_ENSG00000134308_ENST00000238081|hu_mus|motif|central (ssRNA)
RNA: GGGAGUUCUACAGUCCGACGAUCCUGCAUCUCCUUCUUGCUUAUAUCAAACGCCUCUUGGUAGGCUCCUUGGGAAUUUUCGGUUGUUUGUUUUCGAUCAUCGCCACAAGCUACUUCAGCAAGAUACCGGAAAUAAUCUCCCUUCAACAGAGGAUUGAGCAUCA
B14: 30602309_30602429_1961_3pUTR_ENSG00000107951_ENST00000263063|human|control|control (ssRNA)
RNA: GGGAGUUCUACAGUCCGACGAUCCGCCACACUCCACAGCUGAUGUUUUAAUAAAGUGCCACUGAGUAUCAGACUGAUCAAACUGAAAACAUCCCAGAACUUCAGACCAGGUUAAGGGGGCCAAUGAGAAGAUCAUGAAAAGUGCAACAGAGGAUUGAGCAUCA

Molecular target: T1, UNK ZnF1-3 (human, UniProt Q9C0B0 31-174)
T1 sequence: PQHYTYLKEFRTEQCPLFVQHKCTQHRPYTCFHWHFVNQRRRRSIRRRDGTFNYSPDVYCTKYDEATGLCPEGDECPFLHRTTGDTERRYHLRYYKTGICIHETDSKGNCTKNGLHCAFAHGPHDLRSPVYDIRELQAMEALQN
Assay: nsRBNS (natural sequence RNA bind-n-seq); RBNS binding buffer (assumed for nsRBNS): 25 mM Tris pH 7.5, 150 mM KCl, 3 mM MgCl2, 0.01% Triton X-100, 500 ug/ml BSA, 20 U/ml SUPERase-In, 4 C; UNK is unkempt and MSI1 is Musashi-1; names of the RNAs are library labels; protein concentration not given here; high values mean tight binding

**Q.** B1 was tested. Which binding signal did it give?
**A.** The binding signal was 1.4 enrichment R.

**Q.** How did the binding signal turn out when B2 was run?
**A.** Its binding signal is 0.418 enrichment R.

**Q.** How did the binding signal turn out when B3 was run?
**A.** The binding signal was 0.985 enrichment R.

**Q.** With B4 as the binder, how does the binding signal read?
**A.** The binding signal was 1.25 enrichment R.

**Q.** B5 was tested. Which binding signal did it give?
**A.** Its binding signal is 0.331 enrichment R.

**Q.** Which binding signal does the source give for B6 here?
**A.** Its binding signal is 1.02 enrichment R.

**Q.** How did the binding signal turn out when B7 was run?
**A.** The binding signal was 1.13 enrichment R.

**Q.** Which binding signal does the source give for B8 here?
**A.** Its binding signal is 1.61 enrichment R.

**Q.** For B9, which binding signal is on record?
**A.** Its binding signal is 1.27 enrichment R.

**Q.** With B10 as the binder, how does the binding signal read?
**A.** The binding signal was 1.05 enrichment R.

**Q.** B11 was tested. Which binding signal did it give?
**A.** The binding signal was 3.07 enrichment R.

**Q.** Which binding signal does the source give for B12 here?
**A.** Its binding signal is 1.03 enrichment R.

**Q.** With B13 as the binder, how does the binding signal read?
**A.** Its binding signal is 0.873 enrichment R.

**Q.** With B14 as the binder, how does the binding signal read?
**A.** Its binding signal is 2.32 enrichment R.
